Inconclusive results are not listed. Where a call stands in place of a potency, no number is given. Active and inactive are the calls of the source. Calls come from the whole dose curve; as a rule, active = well fitted cell-killing curve with a large enough effect; inconclusive = small, poorly fitted or top-dose-only effect; inactive = flat fitted curve, though single readings scatter.
Potency is the fitted concentration of half-maximal effect.

The test in a line: Quantitative highthroughput screen to assess conditional lethalithy of P12 Ichikawa cells grown in RPMI1640 with untreated serum (RPMI+s) (AID 1963881). Note: nearly all actives have a fitted effect of over 35% in size. The conditions noted are these: ATP luminescence, 48 h; Potency: viability; series mostly up to 45.8 µM. An excerpt:
Assay Provider: Jason Cantor Ph.D.
Department of Biochemistry
University of Wisconsin-Madison, Madison, WI, USA
Chemical screening studies have identified drug sensitivities across hundreds of cancer cell lines but most putative therapeutics fail to translate. Discovery and development of drug candidates in models that more accurately reflect nutrient levels in human blood is a major challenge. Here we performed high-throughput screens in conventional versus Human Plasma-Like Medium (HPLM) to identify compounds that were "missed" when screening using the artificial culture condition. Sets of conditional anticancer compounds spanned phases of clinical development and included non-oncology drugs were assessed. […] We also traced conditional phenotypes for several chemotherapeutics to availability of HPLM-specific metabolites and confirmed others for compounds whose reported targets are encoded by nonessential genes. Our findings establish generalizable strategies for exploiting conditional lethality in HPLM to reveal therapeutic candidates and mechanisms of action in cancer cells.
Described herein are the results of each viability screens against three cell lines: NOMO1 (an acute myeloid leukemia cell line); P12-Ichikawa (a T-cell acute lymphoblastic leukemia); and SEM (a B-cell ALL). Each assay was screened using 3 different cell culture media: homemade human plasma-Like medium with 10% dialyzed fetal bovine serum (HPLM+ds); RPMI1640 with 10% untreated FBS and 5mM glucose (RPMI+s); and RPMI1640 with 10% dialyzed fetal bovine serum and 5 mM glucose (RPMI+ds).
PROTOCOL TABLE (as described by Inglese J, Shamu CE and Guy RK. 2007)
SEQUENCE No. (e.g., 1, 2, 3, etc.); […] (e.g., Cells, Incubation, Reagent, etc.); VALUE and DESCRIPTION.
1; Cells; 5 uL; white, solid bottom 1536-well Greiner assay plate.
2; Compounds; 23 nL; Kalypsis pin tool (Wako USA) equipped with a 1536-well pin head to transfer to the assay plates.
3; Incubation; 48 hours; 37C incubation.
4; Reagent; 3 uL; CellTiter Glo (Promega).
5; Incubation; 5 min, room temperature
6; Detection; Luminescence, Viewlux PerkinElmer.
NOTES (numbers refer to Sequence numbers above)
1. Briefly, 5 ul of cell reagent was dispensed using a Multidrop Combi Dispenser. The NOMO1 and SEM cells were plated at 500 cells/well and the P12-Ichikawa line at 1000 cells/well.
2. After seeding the cells, 23 nL of MIPE 4.1 library compounds (in DMSO) were added to each plate using a Kalypsys 1536 Pintool dispenser. Bortezomib at final concentration of […] and DMSO were added to each plate as positive and negative controls respectively. For each screen, MIPE 4.1 compounds were added over an eleven-point concentration range […] in 3-fold dilutions.
3. Each plate was covered with a stainless steel gasketed lid to prevent evaporation and incubated for 48 hour at 37C, 95% relative humidity, and 5% CO2.
4-5. Three microliter CellTilter-GloTM luminescent substrate mix (Promega) reagent was added to the assay plate and incubated at room temperature for 5 min.
6. The luminescence signal was measured using a ViewLux (PerkinElmer) multiplate reader with a 2 second exposure time per plate. Data for each compound were normalized as percent viability such that measurements for DMSO and the empty well controls in each plate were defined as 100% and 0%, respectively.
As to `NC1CC1c1ccccc1` (stereo not given), the Potency entry is “inactive”.

On to `CC(C)[C@H]1C(=O)N[C@H](CO)Cc2c[nH]c3cccc(c23)N1C`, for which the Potency is 0.372 µM (active).

With `COCC1(CO)C(=O)C2CCN1CC2` (stereo not given), the Potency is 16.6 µM (active).

As to `CN1CCN(c2ccc([N+](=O)[O-])c3no[n+]([O-])c23)CC1`, the Potency result was “inactive”.

On to `O=P1(NCCCl)OCCCN1CCCl` (stereo not given), for which the Potency result was “inactive”.

On to `CCc1c(C(=O)C(N)=O)c2c(OCC(=O)O)cccc2n1Cc1ccccc1`, for which the Potency entry is “inactive”.

For the compound `CSCC[C@@H](NC(=O)[C@@H](Cc1ccccc1)NC(=O)CNC(=O)CNC(=O)[C@@H](N)Cc1ccc(O)cc1)C(=O)O`, the Potency entry was “inactive”.

Take `Clc1ccccc1C(c1ccccc1)(c1ccccc1)n1cccn1`: the Potency result was “inactive”.

For the compound `CN1C(=O)COc2c(C(=O)NC3CN4CCC3CC4)cc(Cl)cc21` (stereo not given), the Potency result was “inactive”.

For the compound `O=c1[nH]c2ccccc2n1CCCN1CCC(n2c(=O)[nH]c3cc(Cl)ccc32)CC1`, the Potency result was “inactive”.

Regarding `CC[C@@H](C(N)=O)N1CCCC1=O`, the Potency entry is “inactive”.

Consider `C#CCN(C)[C@H](C)Cc1ccccc1`, for which the Potency entry is “inactive”.

Consider `Cc1nc(-c2ccc(-c3ccc(C(=O)N4CCc5cc6c(cc54)C4(CCN(C)CC4)CO6)cc3)c(C)c2)no1`, for which the Potency entry was “inactive”.

Regarding `C[C@]12CC[C@@H]3c4ccc(OC(=O)N(CCCl)CCCl)cc4CC[C@H]3[C@@H]1CC[C@@H]2OP(=O)(O)O`, the Potency entry is “inactive”.

For the compound `CN(C)CCc1ccc(O)cc1`, the Potency result was “inactive”.

On to `CN1C(=O)CCS(=O)(=O)C1c1ccc(Cl)cc1` (stereo not given), for which the Potency entry was “inactive”.

Consider `CCC1(c2ccc(N)cc2)CCC(=O)NC1=O` (stereo not given), for which the Potency result was “inactive”.

In the case of `NCC1(CC(=O)O)CCCCC1`, the Potency entry was “inactive”.

For `C[C@]12CC[C@H]3[C@@H](CCC4=CC(=O)CC[C@@]43C)[C@H]1CC[C@H]2O`, the Potency entry is “inactive”.

For the compound `NC1=NC(=O)N2CC12` (stereo not given), the Potency was 5.26 µM (active).

As for `CN(C)CCN(C)CCc1ccc(Cl)c(Cl)c1`, the Potency entry is “inactive”.

In the case of `CNCC(O)c1ccc(O)cc1` (stereo not given), the Potency entry was “inactive”.

With `C[C@](O)(COc1ccc(C#N)cc1)C(=O)Nc1ccc(C#N)c(C(F)(F)F)c1`, the Potency entry was “inactive”.

As to `O=C(Oc1ccc([N+](=O)[O-])cc1)N1CCN(Cc2cccc(Oc3ccccc3)c2)CC1`, the Potency entry is “inactive”.

Turning to `CC(C)(O)C(=O)Nc1ccc([N+](=O)[O-])c(C(F)(F)F)c1`, the Potency is 8.33 µM (active).

Consider `Cc1sc2c(c1C)C(c1ccc(Cl)cc1)=N[C@@H](CC(=O)OC(C)(C)C)c1nnc(C)n1-2`, for which the Potency is 1.87 µM (active).

Take `CCOc1ccccc1-n1c(C(C)N2CCN(C(=O)COc3ccc(Cl)cc3)CC2)nc2ccccc2c1=O` (stereo not given): the Potency was 1.48 µM (active).

Regarding `CC(C)(C)[C@]1(O)C[C@@H]2OC(=O)C[C@@]23C(=O)O[C@@H]2OC(=O)[C@H](O)C213` (stereo not given in full), the Potency result was “inactive”.

With `O=C(O)C(=O)c1cn(Cc2ccccc2)c2ccc(-c3ccc(OC(F)(F)F)cc3)cc12`, the Potency result is “inactive”.

Take `N[C@@H](Cc1ccc(N(CCCl)CCCl)cc1)C(=O)O`: the Potency was 4.69 µM (active).

As for `CC1=C2C[C@@H]3[C@@H](CC=C4C[C@@H](O)CC[C@@]43C)[C@@H]2CC[C@]12O[C@H]1C[C@H](C)CN[C@H]1[C@H]2C`, the Potency result is “inactive”.

As for `CC1=C(O)C(=O)C=C2C1=CC=C1[C@@]2(C)CC[C@@]2(C)[C@@H]3C[C@](C)(C(=O)O)CC[C@]3(C)CC[C@]12C`, the Potency was 2.96 µM (active).

Consider `C#CC1(O)CCC2C3CCC4=CC(=O)CCC4(C)C3CCC21C` (stereo not given), for which the Potency result is “inactive”.

Turning to `COc1ccc(C(=O)c2c(C)n(CCN3CCOCC3)c3cc(I)ccc23)cc1`, the Potency was 4.18 µM (active).

As to `COC1=C[C@@H]2[C@@H]3Cc4ccc(OC)c(O)c4[C@]2(CCN3C)CC1=O`, the Potency entry is “inactive”.

As to `CC(C)[C@]12O[C@@H]1[C@@H]1O[C@]13[C@]1(O[C@H]1C[C@@H]1C4=C(CC[C@@]13C)C(=O)OC4)[C@H]2O`, the Potency is 0.0015 µM (active).

For `CN(C)[C@@H]1C(=O)C(C(N)=O)=C(O)[C@@]2(O)C(=O)C3=C(O)c4c(O)cccc4[C@@](C)(O)[C@H]3C[C@@H]12`, the Potency entry is “inactive”.

On to `O=c1[nH]c2ccccc2n1C1CCN(Cc2ccc(-c3[nH]c4cc5ncnc5cc4nc3-c3ccccc3)cc2)CC1`, for which the Potency entry is “inactive”.

Take `COc1ccc(CC2NCCc3cc(OC)c(OC)cc32)cc1OC` (stereo not given): the Potency entry was “inactive”.

Turning to `C[C@H]([C@H](O)CCC(C)(C)O)[C@H]1CC[C@@]2(O)C3=CC(=O)[C@@H]4C[C@@H](O)[C@@H](O)C[C@]4(C)[C@@H]3CC[C@]12C`, the Potency result was “inactive”.

For the origin of these results see PubChem BioAssay (NCATS).
